NTR1 agonist = agonists of human NTR1, primary screen, imaging, U2OS cells, beta-arrestin-GFP, high content; activation, % at 20 µM; NTR1-U2OS beta-arrestin-GFP spot imaging, agonist mode; Neurotensin receptor type 1 (Homo sapiens), P30989; 330,000 compounds, 0.17% hits;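 active means activation at or above 40% of the spot to cytoplasm intensity ratio, with at least 20 cells analyzed; inconclusive means wells under 20 cells, flagged as cytotoxic or low count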;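 further: 0% = DMSO without peptide and 100% = 100 nM NTR1 peptide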
Granule exo inh = LAMP-1 surface exposure blockers, TALL-104 cells – cell-based, flow cytometry, MLPCN library, primary screen; 360,000 compounds, 0.66% hits; inhibition, % at 10 µM; AID 651702, 2012; TALL-104 LAMP-1 surface exposure; cells stimulated with thapsigargin and PMA;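 active means inhibition above about 55%, limit read from the data; inconclusive means no clear call, values can overlap the other calls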
B2AR ag = beta2AR agonists driving receptor internalization, primary screen, cell-based, FAP fluorogen, flow cytometry. Beta-2 adrenergic receptor (Homo sapiens), P07550. Am2.2-beta2AR cells. AID 504454, 2011. response, % (no concentration beside the values). 340,000 compounds, 0.43% hits;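 active means response above a set limit, near 3 SD of response in nonfluorescent compounds, cut at about 42% in these data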
Target sequence (P07550 whole entry, looked up): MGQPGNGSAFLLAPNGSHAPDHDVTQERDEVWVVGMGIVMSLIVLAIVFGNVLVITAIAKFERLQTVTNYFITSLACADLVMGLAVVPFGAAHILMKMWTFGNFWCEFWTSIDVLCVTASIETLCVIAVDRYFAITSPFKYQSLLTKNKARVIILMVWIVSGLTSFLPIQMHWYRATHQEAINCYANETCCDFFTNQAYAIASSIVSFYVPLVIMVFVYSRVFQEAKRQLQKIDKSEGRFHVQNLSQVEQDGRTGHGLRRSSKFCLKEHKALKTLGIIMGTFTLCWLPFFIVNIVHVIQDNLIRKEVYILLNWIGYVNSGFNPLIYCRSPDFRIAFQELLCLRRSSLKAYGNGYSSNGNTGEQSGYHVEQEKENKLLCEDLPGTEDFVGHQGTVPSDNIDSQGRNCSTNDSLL
ABHD5 PLIN5 PPI = ABHD5-PLIN5 interaction inhibitors, primary screen, cell lysate, split luciferase complementation, luminescence. Split G. princeps luciferase complementation, 4 h. inhibition, % at 4 µM. 360,000 compounds, 0.78% hits. AID 602281, 2012;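 active means inhibition above the mean inhibition across every tested compound plus 3 SD, cut at about 22% in these data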;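 further: 0% = DMSO only wells and the 100% control is not disclosed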
HTR2A ag = mouse Htr2a agonists via beta-arrestin recruitment, primary screen, cell-based, luminescence; 360,000 compounds, 0.66% hits; AID 624169, 2012; CHO-K1 mHTR2A beta-arrestin complementation; percent of 30 µM serotonin response; 5-hydroxytryptamine receptor 2A (Mus musculus), P35363; activation, % at 7.6 µM;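 active means activation above a run cutoff, the mean activation of all tested compounds plus 3 SD, cut at about 14% in these data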;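 further: 0% = plate median of compound wells and 100% = 30 µM serotonin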
ABHD5-PLIN5 conf = ABHD5-PLIN5 interaction inhibitors, confirmation, biochemical, luminescence. AID 651612, 2012. 2,200 compounds, 67% hits. shares compounds with ABHD5 PLIN5 PPI. inhibition, % at 4 µM; in the data active means inhibition above about 23%;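 further: 0% = DMSO vehicle wells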
HNF4 split-luc = HNF4 dimerization inhibitors, counter-screen for ABHD5-PLIN5 interaction inhibitor project, biochemical, split-luciferase complementation, luminescence; shares compounds with ABHD5 PLIN5 PPI; inhibition, % at 4 µM; 2,200 compounds, 77% hits;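 active means mean inhibition across replicate wells exceeding the computed hit threshold, cut at about 13% in these data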;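 further: light from luciferase halves that rejoin when HNF4 fusion proteins dimerize; 0% = DMSO only wells and the 100% control is not given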
Active calls of the source: *; ? = inconclusive; / = no result shown. This is a sample that favours compounds with a hit; in the whole collection about 2.3% have one here.

SMILES | NTR1 agonist | Granule exo inh | B2AR ag | ABHD5 PLIN5 PPI | HTR2A ag | ABHD5-PLIN5 conf | HNF4 split-luc
O=C(/C=C/c1ccccc1)CC(O)(c1ccccc1)C(F)(F)F (configuration not stated) | 19 | -1 | 39 | 81* | -3 | 99* | 89*
COc1ccccc1C1CC(c2cccs2)=Nc2ccccc2S1 (configuration not stated) | 2 | 0 | 7 | 45* | -2 | -5 | 5
CN(C)/N=C/C=C1\CCC/C(=C\c2ccc(F)c(F)c2)C1=O | 7 | 90* | 3 | 53* | 5 | 71* | 73*
COc1ccc(-n2c(O)c(/C=C3\C=Nc4ccccc43)c(=O)[nH]c2=O)cc1 | 8 | 29 | 3 | 31* | 0 | 11 | 24*
CCCCC[C@H](O)/C=C/C1C(=O)C=C[C@H]1C/C=C\CCCC(=O)OC (some centres not stated) | / | 8 | 9 | 36* | 0 | 45* | 61*
CC(=O)Cc1cc(O)c2ccccc2c1OC(=O)c1ccccc1 | -2 | -1 | 11 | 67* | -8 | 84* | 54*
CN(C)CCCN(C(=O)CCOc1ccccc1)c1nc2c(F)cccc2s1 | / | 3 | 4 | 28* | 14 | 13 | 92*
CCOC(=O)Cc1csc(NC(=O)NC2(C(F)(F)F)Oc3ccccc3O2)n1 | 7 | 1 | -2 | 26* | 3 | 62* | 91*
COc1ccc(C(=O)Nc2ccc(S(=O)(=O)N3CCCC3)cc2)cc1[N+](=O)[O-] | 0 | 2 | 13 | 4 | -1 | / | /
Cn1c(=O)[nH]c(=O)c2c1nc(SCC(O)CO)n2Cc1ccccc1Cl (configuration not stated) | 0 | -2 | 18 | 39* | 0 | 4 | 4
Cc1ccc(/C=C/C(=O)c2ccccc(=O)c2O)c(C)c1 | 6 | -3 | 15 | 21 | -4 | / | /
C=CCOC(=O)C(=O)/C=C/c1ccc2c(c1)Cc1ccccc1-2 | 2 | -18 | 6 | 35* | -5 | 77* | 71*
COc1ccccc1Cc1c(-c2ccc(OC)c(OC)c2)nc2ccc(C)cn12 | / | 9 | / | 3 | -3 | / | /
COc1cccc(NC(=O)CSc2c3c(nc4ccccc24)CCCC3)c1 | 2 | 8 | 12 | 34* | -6 | 39* | 46*
COCCNC(=O)/C(C#N)=C/c1cccc(/C=C(\C#N)C(=O)NCCOC)c1 | / | 3 | 2 | 48* | -1 | 98* | 71*
CNC(=S)N(C)/N=C1/C(=O)N(Cc2c(Cl)cccc2Cl)c2ccccc21 | 16 | -8 | 29 | 27* | 0 | -4 | 16*
CCC1C/C(=C\c2cccnc2)C(=O)/C(=C/c2cccnc2)C1 (configuration not stated) | / | -2 | 12 | 91* | 1 | 102* | 100*
CS(=O)(=O)CCC(C(=O)OCC(=O)c1ccc(Cl)cc1)N1C(=O)c2ccccc2C1=O (configuration not stated) | 3 | 10 | -3 | -2 | -2 | / | /
O=[N+]([O-])c1cc(Cl)cc2c1nc(NCCO)c1ccccc12 | 8 | -2 | 11 | 1 | -1 | / | /
CC1CCC(C(=O)NNC(=O)c2cc(-c3ccco3)[nH]n2)CC1 (configuration not stated) | -1 | 0 | 4 | 27* | -2 | 3 | 1
C#CCN(C[C@@H]1[C@@H](OC(=O)NCCCCCC)[C@@H](OC(=O)NCCCCCC)Cn2c(=O)ccc(=O)n21)S(=O)(=O)c1ccc(C)cc1 | / | -20 | / | 34* | 9 | 56* | -4
CC(=O)Nc1ccc(NC(=O)COC(=O)/C(=C/c2ccccc2)n2nnnc2C)cc1 | 7 | -4 | 10 | 40* | -7 | 52* | 51*
CCCCC(=O)Nc1ccc(C)c(S(=O)(=O)N2CCCCCC2)c1 | -1 | -5 | 37 | 6 | -1 | / | /
O=C1Nc2ccccc2/C1=C/C(=O)c1cccs1 | 3 | 1 | 41 | 32* | 0 | 57* | 94*
Cc1[nH]nc(C(F)(F)F)c1N=NN1CCOCC1 | / | 8 | -4 | 50* | -2 | 41* | 76*
SMILES | NTR1 agonist | Granule exo inh | B2AR ag | ABHD5 PLIN5 PPI | HTR2A ag | ABHD5-PLIN5 conf | HNF4 split-luc
CCOc1cc(/C=C2/COc3ccccc3C2=O)ccc1OCC(=O)N(C)C | / | -4 | 13 | 25* | 1 | 71* | 67*
COc1ccc(Cc2c(-c3ccco3)nc3c(C)cc(Br)cn23)c(C)c1 | / | -5 | / | 5 | 0 | / | /
NCCCC[C@@H](C(=O)NCCCCCCCCCCC(=O)N1CCNCC1)n1cc(CCCC(=O)O)nn1 | -1 | 4 | -5 | 0 | 0 | / | /
Cc1ccc(S(=O)(=O)N2CCC(C(=O)OCC(=O)NC(C)c3ccc(F)cc3)CC2)cc1C (configuration not stated) | 0 | -10 | -3 | -9 | -4 | / | /
O=C(C=Cc1cccc(O)c1)c1ccccc1O | / | -6 | 56* | 45* | -5 | 93* | 75*
CCCN1CC(O)=C(C#N)C1=O | 2 | -6 | -3 | -6 | -1 | / | /
CCN(C(=O)CN1C(=O)S/C(=C\c2cccc(Cl)c2)C1=O)C1CCS(=O)(=O)C1 (configuration not stated) | 1 | 2 | -7 | 3 | -6 | / | /
CC(Oc1ccc(Br)cc1)C(=O)N1CCN(c2ccccn2)CC1 (configuration not stated) | 0 | 4 | -5 | -3 | -7 | / | /
C=CCOc1ccccc1C(=O)/C=C1/C(=O)Nc2ccccc21 | 50* | 10 | -6 | 85* | 6 | 95* | 97*
CC(=O)Nc1ccc(-c2noc(-c3csc([C@@H]4C[C@H](O)[C@@H](CO)O4)n3)n2)cc1 | / | -6 | / | 6 | -5 | / | /
CCn1nc(C)cc1-c1nnc(Sc2ncc([N+](=O)[O-])s2)n1C | 29 | 17 | 39 | 24* | -13 | 25* | 110*
CCOc1ccc(S(=O)(=O)N2CCC(C(=O)NCCc3ccc(S(N)(=O)=O)cc3)CC2)cc1 | 0 | -4 | -11 | 3 | -5 | / | /
CCN(CC)S(=O)(=O)c1cccc(C(=O)N/N=C/c2ccc(N3CCOCC3)cc2)c1 | -1 | 1 | -5 | -8 | -1 | / | /
COc1ccccc1NC(=O)N(C)C[C@@H]1OCc2cnnn2CCCC(=O)N([C@@H](C)CO)C[C@@H]1C | / | 3 | / | -11 | 0 | / | /
